{"source": "ChEMBL document CHEMBL1961873", "about": "“Compounds: GSK PKIS; Assays: Nanosyn kinase panel” (2012)", "data": [{"molecular_target": "Fibroblast growth factor receptor 3 (Homo sapiens) (UniProt P22607)", "sequence (P22607 23-806 limits assumed)": "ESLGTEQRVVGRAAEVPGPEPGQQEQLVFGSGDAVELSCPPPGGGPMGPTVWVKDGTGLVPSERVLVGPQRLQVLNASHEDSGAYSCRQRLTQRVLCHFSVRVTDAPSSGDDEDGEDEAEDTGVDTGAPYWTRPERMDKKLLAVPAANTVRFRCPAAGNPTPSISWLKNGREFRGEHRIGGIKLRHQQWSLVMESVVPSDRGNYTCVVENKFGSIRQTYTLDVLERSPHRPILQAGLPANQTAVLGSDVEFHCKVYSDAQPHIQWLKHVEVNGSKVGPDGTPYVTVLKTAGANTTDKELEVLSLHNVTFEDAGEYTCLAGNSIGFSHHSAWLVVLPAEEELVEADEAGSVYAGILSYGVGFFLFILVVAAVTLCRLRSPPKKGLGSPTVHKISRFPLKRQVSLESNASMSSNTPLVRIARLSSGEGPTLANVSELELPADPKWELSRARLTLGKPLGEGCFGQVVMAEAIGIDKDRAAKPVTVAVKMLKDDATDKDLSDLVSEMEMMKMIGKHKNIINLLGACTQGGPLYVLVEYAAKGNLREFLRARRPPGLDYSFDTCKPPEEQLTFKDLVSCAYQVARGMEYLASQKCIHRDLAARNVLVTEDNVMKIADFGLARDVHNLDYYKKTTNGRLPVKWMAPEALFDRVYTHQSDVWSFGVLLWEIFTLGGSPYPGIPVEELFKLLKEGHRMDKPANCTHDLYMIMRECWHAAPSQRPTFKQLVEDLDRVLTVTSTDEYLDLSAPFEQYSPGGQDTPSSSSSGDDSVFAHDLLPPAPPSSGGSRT", "conditions": "at 0.1 µM", "units": {"inhibition": "%"}, "values": [{"molecule": "CN(c1ccc(NC(=O)Nc2ccc(OC(F)(F)F)cc2)cc1)c1ccnc(Nc2cccc(S(N)(=O)=O)c2)n1", "inhibition": 3.87}, {"molecule": "COc1cc2ncn(-c3cc(OCc4ccccc4S(C)(=O)=O)c(C#N)s3)c2cc1OC", "inhibition": 9.71}, {"molecule": "Cc1ccc(O)cc1Nc1ccnc2ccc(S(C)(=O)=O)cc12", "inhibition": 6.01}, {"molecule": "CN1CCN(C(=O)c2ccc(NC(=O)Nc3ccc(N(C)c4ccnc(Nc5ccc(CS(C)(=O)=O)cc5)n4)cc3)cc2)CC1", "inhibition": 4.9}, {"molecule": "COC(=O)Nc1nc2cc(Oc3ccc(NC(=O)Nc4cccc(Br)c4)cc3)ccc2[nH]1", "inhibition": 4.36}, {"molecule": "NS(=O)(=O)c1ccc(N/N=C2\\C(=O)Nc3ccc(Cl)cc32)cc1", "inhibition": 5.81}, {"molecule": "Cc1nc(-c2ccccc2)n2nc(NCCCN3CCOCC3)ncc12", "inhibition": 6.35}, {"molecule": "COc1cc(Nc2nccc(-c3cnn4ncccc34)n2)cc(OC)c1", "inhibition": 4}, {"molecule": "NS(=O)(=O)c1cccc(Nc2cc(-c3ccc(F)cc3)n[nH]2)c1", "inhibition": 8.19}, {"molecule": "COc1ccc2ncnc(Nc3ccc(OCc4ccccc4)cc3)c2c1", "inhibition": 1.63}, {"molecule": "Cc1ccc2c(c1)/C(=N/Nc1ccc(S(N)(=O)=O)cc1)C(=O)N2", "inhibition": 4.04}, {"molecule": "Cc1ccc(C(=O)NC2CC2)cc1-c1ccc2[nH]ncc2c1", "inhibition": -5.18}, {"molecule": "CCS(=O)(=O)c1ccc(OC)c(Nc2ncc(-c3cccc(OC)c3)o2)c1", "inhibition": 28.7}, {"molecule": "c1ccc(Cc2nc3ccc(Nc4ncnc5ccccc45)cc3[nH]2)cc1", "inhibition": 4.51}, {"molecule": "NC(=O)c1cccc(Nc2nccc(Nc3cccc(F)c3)n2)c1", "inhibition": 4.22}, {"molecule": "CCCN1CCCC(c2ccc(Nc3nc(Nc4cc(F)ccc4C(N)=O)c4cc[nH]c4n3)c(OC)c2)C1", "note": "(stereo not given)", "inhibition": 5.86}]}, {"molecular_target": "Fibroblast growth factor receptor 3 (Homo sapiens) (UniProt P22607)", "conditions": "at 1 µM", "units": {"inhibition": "%"}, "values": [{"molecule": "CCn1c(-c2nonc2N)nc2ccc(F)cc21", "inhibition": 5.83}, {"molecule": "[O-][S+]1CCN(Cc2ccc(-c3ccc4ncnc(Nc5ccc(OCc6ccccc6)c(Cl)c5)c4c3)o2)CC1", "inhibition": 3.23}, {"molecule": "N#Cc1cccc(Nc2nccc(-c3cnn4ncccc34)n2)c1", "inhibition": 17.2}, {"molecule": "CS(=O)(=O)CCNCc1nc(-c2ccc3ncnc(Nc4ccc(OCc5cccc(C(F)(F)F)c5)cc4)c3c2)cs1", "inhibition": 4.35}, {"molecule": "COC(=O)c1ccc2c(c1)C(=Cc1cc(Br)c(O)c(Br)c1)C(=O)N2", "inhibition": 5.51}, {"molecule": "NS(=O)(=O)c1cccc(-c2cc3ccncc3cc2OCc2ccccc2)c1", "inhibition": 13}, {"molecule": "COc1ccc(-c2nn3ncccc3c2-c2ccnc(Nc3cccc(C(F)(F)F)c3)n2)cc1", "inhibition": 4.58}, {"molecule": "Cc1cc(O)cc(C)c1/C=C/c1cncc(C(=O)N(C)C)c1", "inhibition": 3.19}, {"molecule": "COc1cc(/C=N/Nc2ncnc3c2cnn3C(C)C)ccc1O", "inhibition": 7.76}, {"molecule": "CCOc1nccc2c1nc(-c1nonc1N)n2CC", "inhibition": 10.9}, {"molecule": "Oc1cccc(-c2nc(-c3ccccc3)[nH]c2-c2ccncc2)c1", "inhibition": 5.69}, {"molecule": "Nc1nccc(C#Cc2cncnc2Nc2ccc(OCc3cccc(F)c3)c(Cl)c2)n1", "inhibition": 5.62}, {"molecule": "Cc1ccc2c(-c3ccnc(Nc4ccc5c(c4)OCCO5)n3)c(-c3ccc(C(F)(F)F)cc3)nn2n1", "inhibition": 1}, {"molecule": "CS(=O)(=O)Nc1cccc(-c2ccc3c(NC(=O)C4CC4)n[nH]c3c2)c1", "inhibition": 2.41}, {"molecule": "Cc1cc(-c2ccccn2)cc(C)c1/C=C/c1cncc(-c2nn[nH]n2)c1", "inhibition": 4.82}, {"molecule": "CN(C)CCCn1c(-c2nonc2N)nc2cnccc21", "inhibition": 3.96}, {"molecule": "Cc1cc(Cl)cc2c1NC(=O)C2=NNc1ccc(S(N)(=O)=O)cc1", "inhibition": 0.97}, {"molecule": "CN(c1ccc(NC(=O)Nc2ccc(OC(F)(F)F)cc2)cc1)c1ccnc(Nc2cccc(S(N)(=O)=O)c2)n1", "inhibition": 23.3}, {"molecule": "COc1cc2ncn(-c3cc(OCc4ccccc4S(C)(=O)=O)c(C#N)s3)c2cc1OC", "inhibition": 24.1}, {"molecule": "Cc1ccc(O)cc1Nc1ccnc2ccc(S(C)(=O)=O)cc12", "inhibition": 11}, {"molecule": "CN1CCN(C(=O)c2ccc(NC(=O)Nc3ccc(N(C)c4ccnc(Nc5ccc(CS(C)(=O)=O)cc5)n4)cc3)cc2)CC1", "inhibition": 5.11}, {"molecule": "COC(=O)Nc1nc2cc(Oc3ccc(NC(=O)Nc4cccc(Br)c4)cc3)ccc2[nH]1", "inhibition": 2.66}, {"molecule": "NS(=O)(=O)c1ccc(N/N=C2\\C(=O)Nc3ccc(Cl)cc32)cc1", "inhibition": 13}, {"molecule": "Cc1nc(-c2ccccc2)n2nc(NCCCN3CCOCC3)ncc12", "inhibition": 4.45}, {"molecule": "COc1cc(Nc2nccc(-c3cnn4ncccc34)n2)cc(OC)c1", "inhibition": 20.5}, {"molecule": "NS(=O)(=O)c1cccc(Nc2cc(-c3ccc(F)cc3)n[nH]2)c1", "inhibition": 8.88}, {"molecule": "COc1ccc2ncnc(Nc3ccc(OCc4ccccc4)cc3)c2c1", "inhibition": 2.3}, {"molecule": "Cc1ccc2c(c1)/C(=N/Nc1ccc(S(N)(=O)=O)cc1)C(=O)N2", "inhibition": 26.5}, {"molecule": "Cc1ccc(C(=O)NC2CC2)cc1-c1ccc2[nH]ncc2c1", "inhibition": 0.28}]}]}
